Results from PubChem BioAssay.
Records with an inconclusive call do not appear. Calls of active or inactive are those of the source.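 How the source made its calls, unless noted: active means normalized viability below 100% at a tested concentration; inactive means the rest.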

Columns and labels:
[1] = growth inhibition of DIPG glioma cells, dose response, cell-based, SU-DIPG-XVII, MIPE5.0, CellTiter-Glo, qHTS (AID 1347060; cut-off not given, nearly all actives have AC50 up to about 26 µM;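 on AC50: cells exposed to compound for 48 hours before viability readout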); details: SU-DIPG-XVII viability, CellTiter-Glo ATP luminescence
[2] = growth inhibition of DIPG glioma cells, dose response, cell-based, SU-DIPG-XIII, MIPE4.0, CellTiter-Glo, qHTS (AID 1347061; cut-off not given, nearly all actives have AC50 up to about 37 µM;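 further: cells exposed to compound for 48 hours before readout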); details: SU-DIPG-XIII viability, CellTiter-Glo ATP luminescence
[3] = growth inhibition of DIPG glioma cells, dose response, cell-based, JHH-DIPG-1, MIPE4.0, CellTiter-Glo, qHTS (AID 1347062; cut-off not given, nearly all actives have AC50 up to about 27 µM;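 on AC50: cells exposed to compound for two days before readout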); details: JHH-DIPG-1 viability, CellTiter-Glo ATP luminescence
[4] = growth inhibition of DIPG glioma cells, dose response, cell-based, SU-DIPG-IV, MIPE4.0, CellTiter-Glo, qHTS (AID 1347063; cut-off not given, nearly all actives have AC50 up to about 30 µM;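 further: compound exposure lasted 48 hours before the viability readout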); details: SU-DIPG-IV viability, CellTiter-Glo ATP luminescence
[5] = growth inhibition of DIPG glioma cells, dose response, cell-based, SU-DIPG-XIII, MIPE5.0, CellTiter-Glo, qHTS (AID 1347064; cut-off not given, nearly all actives have AC50 up to about 23 µM;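 on AC50: cells exposed to compound for 48 hours before the viability read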); details: SU-DIPG-XIII viability, CellTiter-Glo ATP luminescence
[6] = viability loss in pontine glioma line – cell-based, SU-DIPG-XXV, MIPE5.0, CellTiter-Glo, qHTS, dose response (AID 1347065; cut-off not given, nearly all actives have AC50 up to about 26 µM;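 further: cells exposed to compound for 48 hours before ATP readout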); details: CellTiter-Glo ATP luminescence
[7] = SU-DIPG-VI glioma cell viability, MIPE4.0 library, CellTiter-Glo luminescence, qHTS (AID 1347066; cut-off not given, nearly all actives have AC50 up to about 30 µM;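 further: cells exposed to compound for 48 hours before readout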); details: CellTiter-Glo ATP luminescence
[8] = JHH-DIPG-1 glioma cell viability, MIPE5.0 library, CellTiter-Glo luminescence, qHTS (AID 1347067; cut-off not given, nearly all actives have AC50 up to about 26 µM;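 further: cells exposed to compound for 48 hours before readout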); details: JHH-DIPG-1 glioma viability, CellTiter-Glo ATP luminescence
[9] = SU-DIPG-XXV glioma cell viability, MIPE5.0 library, qHTS (AID 1347068; cut-off not given, nearly all actives have IC50 up to about 30 µM;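 on IC50: cells exposed to compound for 48 hours before viability readout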)
[10] = sensitizers of A549 cells to miR-34 induction, primary screen, imaging, A549 dox-inducible miR-34, nuclei and caspase counts (AID 1347080;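 active means compounds whose cell count with miR-34 switched on is under 0.7 times the count with it off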); details: A549 miR-34 inducible, Hoechst nuclei count, 48 h
[11] = modifiers of HSF1 nuclear foci, imaging, Selleck Cancer Library (AID 1347162; in the data active means plate-normalised HSF1 focus index below about 0.46); details: human cells, at 10 µM; SSMD: measured here: HSF1 foci SSMD mean; cell count: measured here: cell number; plate-normalised HSF1 focus index: stronger effect = lower value
[12] = survival rescue of mitochondrial mutant cells in low glucose, primary screen, MELAS cybrids, Rieske KO mouse fibroblasts, CellTiter-Glo (AID 1508586;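 active means mean z-score across replicates of 1.96 or higher in either the MELAS or the Rieske mutant cell line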;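 further: z relative to plate mean and SD of compound and empty wells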)
[13] = ovarian cancer cell viability with rucaparib, profiling panel, oncology-focused library, rucaparib conditional (AID 1508598); details: patient-derived ovarian cancer cells, CellTiter-Glo viability, 144 h, stronger effect = lower value
[14] = stronger effect = lower value, cell number ratio, induced over uninduced
[15] = measured here: relative caspase fold change +Dox/-Dox
[16] = measured here: total cells with miR-34 induction, stronger effect = lower value
[17] = measured here: total cells without miR-34 induction
[18] = MELAS cybrid survival, CellTiter-Glo 48 h, stronger effect = higher value
[19] = Rieske KO mouse fibroblast survival, CellTiter-Glo 72 h
[20] = at 0.000305 µM, OCI-C5x cells, with rucaparib 10 µM, 100% = cells with rucaparib alone
[21] = at 0.000305 µM, OCI-C5x cells, without rucaparib
[22] = at 0.000305 µM, OCI-P5x cells, with rucaparib 20 µM, 100% = cells with rucaparib alone
[23] = at 0.000305 µM, OCI-P5x cells, without rucaparib
[24] = at 0.00122 µM, OCI-C5x cells, with rucaparib 10 µM, 100% = cells with rucaparib alone
[25] = at 0.00122 µM, OCI-C5x cells, without rucaparib
[26] = at 0.00122 µM, OCI-P5x cells, with rucaparib 20 µM, 100% = cells with rucaparib alone
[27] = at 0.00122 µM, OCI-P5x cells, without rucaparib
[28] = at 0.00488 µM, OCI-C5x cells, with rucaparib 10 µM, 100% = cells with rucaparib alone
[29] = at 0.00488 µM, OCI-C5x cells, without rucaparib
[30] = at 0.00488 µM, OCI-P5x cells, with rucaparib 20 µM, 100% = cells with rucaparib alone
[31] = at 0.00488 µM, OCI-P5x cells, without rucaparib
[32] = at 0.0195 µM, OCI-C5x cells, with rucaparib 10 µM, 100% = cells with rucaparib alone
[33] = at 0.0195 µM, OCI-C5x cells, without rucaparib
[34] = at 0.0195 µM, OCI-P5x cells, with rucaparib 20 µM, 100% = cells with rucaparib alone
[35] = at 0.0195 µM, OCI-P5x cells, without rucaparib
[36] = at 0.0781 µM, OCI-C5x cells, with rucaparib 10 µM, 100% = cells with rucaparib alone
[37] = at 0.0781 µM, OCI-C5x cells, without rucaparib
[38] = at 0.0781 µM, OCI-P5x cells, with rucaparib 20 µM, 100% = cells with rucaparib alone
[39] = at 0.0781 µM, OCI-P5x cells, without rucaparib
[40] = at 0.313 µM, OCI-C5x cells, with rucaparib 10 µM, 100% = cells with rucaparib alone
[41] = at 0.313 µM, OCI-C5x cells, without rucaparib
[42] = at 0.313 µM, OCI-P5x cells, with rucaparib 20 µM, 100% = cells with rucaparib alone
[43] = at 0.313 µM, OCI-P5x cells, without rucaparib
[44] = at 1.25 µM, OCI-C5x cells, with rucaparib 10 µM, 100% = cells with rucaparib alone
[45] = at 1.25 µM, OCI-C5x cells, without rucaparib
[46] = at 1.25 µM, OCI-P5x cells, with rucaparib 20 µM, 100% = cells with rucaparib alone
[47] = at 1.25 µM, OCI-P5x cells, without rucaparib
[48] = at 5 µM, OCI-C5x cells, with rucaparib 10 µM, 100% = cells with rucaparib alone
[49] = at 5 µM, OCI-C5x cells, without rucaparib
[50] = at 5 µM, OCI-P5x cells, with rucaparib 20 µM, 100% = cells with rucaparib alone
[51] = at 5 µM, OCI-P5x cells, without rucaparib

CC(=O)OC[C@@H]1O[C@@H](n2ccc(=O)[nH]c2=O)[C@H](OC(C)=O)[C@@H]1OC(C)=O
inactive: outcome [1] | outcome [2] | outcome [3] | outcome [4] | outcome [5] | outcome [6] | outcome [7] | outcome [8] | outcome [9]

C[C@@H](Oc1ccc2[nH]nc(/C=C/c3cnn(CCO)c3)c2c1)c1c(Cl)cncc1Cl
active: AC50 [1] 0.0295 µM | AC50 [2] 0.418 µM | AC50 [3] 20.9 µM | AC50 [4] 5.9 µM | AC50 [5] 0.0148 µM | AC50 [6] 0.0105 µM | AC50 [7] 16.6 µM | AC50 [8] 0.468 µM | IC50 [9] 2.09 µM

Nc1cc(C(F)(F)F)c(-c2cc(N3CCOCC3)nc(N3CCOCC3)n2)cn1
1500: cell count [10, 16]
7440: cell count [11]
active: AC50 [1] 2.95 µM | AC50 [2] 6.62 µM | AC50 [3] 2.09 µM | AC50 [4] 0.332 µM | AC50 [5] 2.95 µM | AC50 [6] 0.934 µM | AC50 [7] 1.48 µM | AC50 [8] 1.48 µM | IC50 [9] 3.72 µM | z-score [12, 18] 2.94 | viability [13, 26] 98.2% | viability [13, 40] 93.6% | viability [13, 42] 87.5% | viability [13, 43] 92.9% | viability [13, 44] 71.8% | viability [13, 45] 80.8% | viability [13, 46] 69.7% | viability [13, 47] 51.3% | viability [13, 48] 31.4% | viability [13, 49] 25.1% | viability [13, 50] 26.6% | viability [13, 51] 12.2%
1.1: fold change [10, 15]
inactive: fold change [10, 14] 0.829 | plate-normalised HSF1 focus index [11] 0.897 | viability [13, 20] 103% | viability [13, 21] 125% | viability [13, 22] 104% | viability [13, 23] 106% | viability [13, 24] 103% | viability [13, 25] 120% | viability [13, 27] 114% | viability [13, 28] 112% | viability [13, 29] 141% | viability [13, 30] 103% | viability [13, 31] 107% | viability [13, 32] 104% | viability [13, 33] 117% | viability [13, 34] 100% | viability [13, 35] 110% | viability [13, 36] 120% | viability [13, 37] 121% | viability [13, 38] 104% | viability [13, 39] 102% | viability [13, 41] 124%
1810: cell count [10, 17]
-2.21: z-score [12, 19]
-2.85: SSMD [11]

C[C@@]12O[C@@H](C[C@]1(O)CO)n1c3ccccc3c3c4c(c5c6ccccc6n2c5c31)CNC4=O
active: AC50 [1] 2.95 µM | AC50 [2] 4.69 µM | AC50 [3] 2.96 µM | AC50 [4] 8.33 µM | AC50 [5] 1.32 µM | AC50 [6] 0.186 µM | AC50 [7] 8.33 µM | AC50 [8] 1.86 µM | IC50 [9] 2.63 µM

Cn1cc(-c2ccc3nnc(Sc4ccc5ncccc5c4)n3n2)cn1
active: viability [13, 22] 97.6% | viability [13, 23] 94.3% | viability [13, 27] 98.6% | viability [13, 50] 91.5%
7210: cell count [10, 16]
inactive: outcome [1] | outcome [2] | outcome [3] | outcome [4] | outcome [5] | outcome [6] | outcome [7] | outcome [8] | outcome [9] | fold change [10, 14] 0.884 | plate-normalised HSF1 focus index [11] 1.11 | z-score [12, 18] -0.396 | viability [13, 20] 127% | viability [13, 21] 127% | viability [13, 24] 135% | viability [13, 25] 125% | viability [13, 26] 111% | viability [13, 28] 132% | viability [13, 29] 125% | viability [13, 30] 112% | viability [13, 31] 102% | viability [13, 32] 126% | viability [13, 33] 122% | viability [13, 34] 110% | viability [13, 35] 103% | viability [13, 36] 120% | viability [13, 37] 124% | viability [13, 38] 103% | viability [13, 39] 110% | viability [13, 40] 126% | viability [13, 41] 123% | viability [13, 42] 107% | viability [13, 43] 106% | viability [13, 44] 131% | viability [13, 45] 124% | viability [13, 46] 105% | viability [13, 47] 104% | viability [13, 48] 157% | viability [13, 49] 114% | viability [13, 51] 100%
1.79: SSMD [11]
8160: cell count [10, 17]
0.78: fold change [10, 15]
7530: cell count [11]
0.75: z-score [12, 19]

CCC(=O)O[C@]1(C(=O)CO)CC[C@H]2[C@@H]3CCC4=CC(=O)CC[C@]4(C)[C@H]3CC[C@@]21C
inactive: outcome [1] | outcome [2] | outcome [3] | outcome [4] | outcome [5] | outcome [6] | outcome [7] | outcome [8] | outcome [9]

Cc1cnc(Nc2ccc(F)cc2Cl)nc1-c1c[nH]c(C(=O)N[C@H](CO)c2cccc(Cl)c2)c1
active: AC50 [1] 1.32 µM | AC50 [2] 18.7 µM | AC50 [3] 0.833 µM | AC50 [4] 0.469 µM | AC50 [5] 1.32 µM | AC50 [6] 2.09 µM | AC50 [7] 18.7 µM | AC50 [8] 0.833 µM | IC50 [9] 9.34 µM

O=C(Nc1ccccc1Br)N[C@@H]1CCN(c2ccc(C(F)(F)F)cn2)C1
inactive: outcome [1] | outcome [2] | outcome [3] | outcome [4] | outcome [5] | outcome [6] | outcome [7] | outcome [8] | outcome [9]

CC1(C)SCCN(S(=O)(=O)c2ccc(OCC#CCO)cc2)[C@H]1C(=O)NO
inactive: outcome [1] | outcome [2] | outcome [3] | outcome [4] | outcome [5] | outcome [6] | outcome [7] | outcome [8] | outcome [9]

COc1cccc2c(NCc3ccccc3)nc(-n3c(N)nc4ccccc43)nc12
active: AC50 [1] 3.72 µM | AC50 [3] 9.35 µM | AC50 [4] 3.32 µM | AC50 [5] 3.32 µM | AC50 [6] 2.63 µM | AC50 [7] 2.64 µM | AC50 [8] 2.95 µM | IC50 [9] 2.95 µM
inactive: outcome [2]
